The source of these data is PubChem BioAssay (NCI).

Values joined by “and” are separate entries in the source; they are usually repeats but may differ in a detail not shown here. Equal entries are not always repeated. Compounds without any hit were thinned out: in the full panel of roughly 83,000, 20% have a hit.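 Note: values are percent growth. 100 is the growth of untreated cells, values between 100 and 0 indicate rising inhibition; between -100 and 0 indicates cell death.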 Active and inactive are the calls of the source. Rule for the calls: active = growth percent below 10; inactive = the rest.

The test system of this experiment is MDA-MB-468 breast. As to the kind of experiment: NCI-60 one-dose screen, 48 h (100 = growth as untreated, 0 = no growth, -100 = all killed). As to conditions: 10 µM unless noted.
Regarding `NC1=NC(c2ccccc2)C2=C(N1)/C(=C/c1ccccc1)CCC2` (stereo not given), the growth is 89.6% (inactive).
The value for `COc1cc(/C=C/c2nnc(-c3cc(-c4ccccc4)n[nH]3)o2)cc(OC)c1OC` was 101% (inactive); that for `CN1CCN(c2ccc(NC(=O)c3cncnc3Nc3ccc(OCc4ccccn4)c(Cl)c3)cc2)CC1` was 38.1% (inactive); that for `C/C(=N\NC(=O)c1ccc(C(C)(C)C)cc1)c1ccc(O)cc1O` was -26.3% (active).
In the case of `Cc1[nH]c(/C=C2\C(=O)Nc3ccc(F)cc32)c(C)c1C(=O)NC[C@H](O)CN1CCOCC1` it was 114% (inactive); in that of `Cn1cc(-c2nnc(-c3cn(C)c4ncccc34)s2)c2ccccc21`, 12.6% (inactive).
`COc1ccc2c(c1)CC[C@H](O)/C2=C/c1cc(OC)c(OC)c(OC)c1`: the growth is 17.6% (inactive).
In the case of `Cc1ccc(/C=C/C(=O)c2ccc(F)cc2)s1` it was 42.2% (inactive); in that of `Cc1ccc([C@@H]2C[C@H](O)Cc3ccccc3N2)s1`, 124% (inactive); in that of `CNc1cc(-c2cccc(OC(F)(F)F)c2)nc2ccc(N3CCCC3)cc12`, -69.7% (active) and -68% (active) and -66.2% (active).
In the case of `C[C@H]1[C@H](C)CC[C@]2(C(=O)O)CC[C@]3(C)C(=CC[C@@H]4[C@@]5(C)C/C(=C/c6cccnc6)[C@H](O)C(C)(C)[C@@H]5CC[C@]43C)[C@H]12` it was 5.39% [100 µM] (active); in that of `O=C(N/N=C1\c2ccccc2-c2cccc(C(=O)O)c21)c1ccc(O)cc1`, 90.8% (inactive); in that of `CC1=CC(=Nc2ccc(N(C)C)cc2)C=C(C)C1=O`, 15% (inactive).
`COc1cccc(-c2nn(-c3ccccc3)cc2-c2ccnc(NCCNC(=O)Nc3ccc(Cl)c(Cl)c3)c2)c1`: the growth was -17.4% (active).
For the compound `N#CC1=C(/N=C/c2ccccc2)Oc2c(ccc3ccccc23)C1c1ccccc1` (stereo not given), the growth was 6.43% (active).
The value for `Cc1cc2nc3c4cc(O)ccc4n(CCN(C)C)c3nc2cc1C` was -38.4% (active); that for `CN(C)CCCNC1=C(Cl)C(=O)c2ccccc2C1=O` was -8.11% (active) and -54.1% (active).
Regarding `CCn1cc(C(=O)O)c(=O)c2cc(F)c(N3CCN(CC(=O)Nc4ccc(C(C)=O)cc4)CC3)cc21`, the growth was 108% (inactive).
In the case of `O=[N+]([O-])c1ccc(N/N=C\c2cc(Br)ccc2O)nc1` it was -19.7% (active) and -13.5% (active); in that of `CCOC(=O)CN(c1sc(C)c(C)c1C(=O)OCC)S(=O)(=O)c1ccc(C)cc1`, 89.6% (inactive); in that of `COc1ccc(Nc2nccc(N3CCN(c4c5ccc(Cl)cc5nc5ccc(OC)cc45)CC3)n2)cc1`, 31.5% (inactive).
On to `COc1cc(-c2c3c(cn2S(=O)(=O)c2ccccc2)-c2nc(N)sc2CC3)cc(OC)c1OC`, for which the growth was 23.4% (inactive).
Take `COc1ccc(Cn2cc(C(=O)Nc3cccnc3Nc3ccccc3)nn2)cc1`: the growth is 92.9% (inactive).
In the case of `COc1ccc(/C=C/C(=O)N2CCC(O)CC2)cc1OC1CCCC1` it was 114% (inactive).
In the case of `COc1ccc(-c2ccccc2)cc1-c1c(Nc2cc(Cl)cc(Cl)c2O)c(=O)c1=O`, the growth is -3.49% (active).
Regarding `CC(C)(C)[Si](C)(C)OC1[C@@H](COC(N)=O)O[C@@H](n2cnc3c(N)ncnc32)[C@H]1O[Si](C)(C)C(C)(C)C` (stereo not given in full), the growth is 97.2% (inactive).
The value for `Cc1ccc(-c2c3c(N)c4c(nc3nc3c2c(C)nn3-c2ccccc2)CCC4)cc1` was 53% (inactive); that for `O=C(CCl)Nc1ccc2c(Nc3cc(O)ccc3Cl)ncnc2c1` was -61.7% (active); that for `CC1=C(/C=C/C(C)=C/C=C/C(C)=C/C(=O)O)C(C)(C)CCC1` was 99.9% (inactive) and 110% (inactive).
On to `c1cc(OCCN2CCCCCC2)ccc1CNc1ccc2nc(CCC3CCCCC3)[nH]c2c1`, for which the growth was 58.2% (inactive).
The value for `CCCCC(=O)Nc1nc2ccc(SCCC)cc2s1` was 20% (inactive); that for `CC(=O)/C(=C/c1ccc(Cl)cc1)C(=O)c1ccccc1` was 96.9% (inactive); that for `O=C(O)CCCN1C(=O)NC2(C1=O)c1ccccc1-c1ccccc12` was 98.2% (inactive).
Consider `CC1=C(C#N)C(C)(C)C(C#N)=C(C)N1`, for which the growth was 98.6% (inactive).
The value for `C=CCn1c(C)nc2cc(Nc3nc(Nc4ccc5nc(C)n(CC=C)c5c4)nc4ccccc34)ccc21` was 118% (inactive); that for `C/C(=N\Nc1ccc(Cl)cn1)c1ccccn1` was -41% (active); that for `ClCC#CCSc1ncnc2c1ncn2CC#CCCl` was -57.2% (active).
The value for `COc1ccc(-c2cc(/C=C/C(=O)c3ccc(OC)c(OC)c3)[nH]n2)cc1` was 21.4% (inactive); that for `CCOC(=O)c1[nH]c(C#N)c(C(=O)OCC)c1C` was 105% (inactive).
The value for `Fc1ccc(Nc2ccc3c(OCCCN4CCOCC4)cccc3n2)cc1F` was 46.3% (inactive).
